Only some compounds are listed: those with a hit (about 12% of all), similar ones and a draw of the others.
NS1 function inh – qHTS Assay for Inhibitors of Influenza NS1 Protein Function; Potency, µM (top dose mostly 46.1 µM); 0.4% of 270,000 active; AID 2326, 2010; further: actives are rising curves; nearly all actives have a fitted effect of over 50% in size
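Compounds were scored for reversing the slow growth caused by influenza A NS1 in S. cerevisiae, measured by optical density at 600 nm. Assay medium contained 2% galactose at pH 6.0; NS1-free yeast of the same strain were the positive control.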
SARS PLP yeast – qHTS of Yeast-based Assay for SARS-CoV PLP | S. cerevisiae expressing SARS-CoV PLpro, growth rescue | AID 485353, 2010 | 0.19% of 330,000 active | Potency, µM (doses to about 32.9 µM), actives largely listed as activators; further: nearly all actives have a fitted effect of over 55% in size
Cycloheximide cs – Cycloheximide Counterscreen for Small Molecule Inhibitors of Shiga Toxin | 12% of 300,000 active | cell reporter, cycloheximide protein synthesis inhibition counterscreen | max response, % | AID 2314, 2010; in the data active means max response mostly above about 13%, no sharp cut-off; inactive means mostly below about 14%; further: read at 38.3 µM for the half of the compounds with a filed dose
Shiga toxin inh – A qHTS for Small Molecule Inhibitors of Shiga Toxin; inhibition, % at 38.7 µM; 9.2% of 290,000 active; Vero cells, Shiga toxin protein synthesis inhibition reporter; AID 2315, 2010; in the data active means inhibition mostly above about 28%, no sharp cut-off; inactive means mostly below about 43%
Of the large screens only hits and unclear results are named; the others gave an inactive call. Unless noted, the call rests on the fitted dose curve.

COc1ccc(CNC(=O)c2cc(-c3ccccc3OC)on2)cc1	none
Cc1ccc2nc(-c3cccc(Br)c3)cc(C(=O)NC3CC3)c2c1	none
O=C(c1cc(COc2c(F)cccc2F)on1)N1CCc2ccccc2C1	Shiga toxin inh 52
Clc1cccc(CSc2nnc(-c3cccnc3)n2Cc2ccco2)c1	SARS PLP yeast inconclusive
COc1cc(/C=C2\SC(=S)N(NC(=O)c3ccccc3OC)C2=O)ccc1O	Cycloheximide cs 17
CC1(C)CC(=O)C2=C(C1)Nc1ccccc1NC2c1ccccn1 (centres undefined)	none
CCCCn1cnc2c(oc3nc4c(cc32)CCCC4)c1=O	Cycloheximide cs 26
CC(C)CN(C(=O)CSc1nnnn1-c1ccccc1)c1c(N)n(CC(C)C)c(=O)[nH]c1=O	none
C/C(Cn1nc([N+](=O)[O-])cc1C)=N\NC(=O)c1ccc(C(C)(C)C)cc1	none
CCOC(CNc1ncnc2sc(-c3ccccc3)cc12)OCC	Cycloheximide cs 12
COCC(=O)n1nc(NCc2ccc(OC)cc2)nc1NCc1ccc(OC)cc1	none
O=[N+]([O-])c1ccc(O)c(C=Nc2cccc3ncccc23)c1	none (no result: NS1 function inh)
CCCCCN(C(=O)CN1CCC(Cc2ccccc2)CC1)c1c(N)n(CCCC)c(=O)[nH]c1=O	none (no result: NS1 function inh)
COc1ccc(NC(=O)c2cc(-c3cccs3)on2)c(OC)c1	none
O=C(CSc1ccc(-c2ccccc2)nn1)Nc1ccc2c(c1)OCCO2	Cycloheximide cs 79.3, Shiga toxin inh 74.5
COc1ccc(Nc2oc(-c3ccccc3F)nc2C#N)cc1	Cycloheximide cs 34, Shiga toxin inh 47
O=C(CSc1nnnn1-c1ccc(Cl)cc1)NC(=O)Nc1ccc2c(c1)OCCO2	Cycloheximide cs 29, Shiga toxin inh 72
Nc1c(Br)cc2oc(-c3ccccc3)nc2c1Br	Cycloheximide cs 18
CC(=O)N1CCc2cc(S(=O)(=O)NCCC(=O)NCCc3ccc(Cl)cc3)ccc21	none
CC1CCc2cc(F)ccc2N1S(=O)(=O)c1ccc(F)cc1 (centres undefined)	SARS PLP yeast 8.91µM
N#CCCN/N=C(/Cc1nc2ccccc2[nH]1)c1ccc(Cl)cc1	Cycloheximide cs 30, Shiga toxin inh 67
CC(C)(C)SCCNC(=O)/C=C/c1cccc([N+](=O)[O-])c1	Cycloheximide cs 26, Shiga toxin inh 66
c1ccc(C[n+]2cccc(-c3cc4ccccc4[nH]3)c2)cc1	none (no result: SARS PLP yeast, Cycloheximide cs, Shiga toxin inh)
O=C(COC(=O)c1ccco1)c1ccccc1	Cycloheximide cs 48, Shiga toxin inh 112
Nc1ccc(C(=O)OCC(=O)N2CCc3ccccc3C2)cc1[N+](=O)[O-]	Cycloheximide cs 38.5, Shiga toxin inh 56.9
O=C(Nc1cccnc1)c1cc(-c2cccs2)on1	none
COc1ccc(C(=O)Nc2nc3ccc(S(C)(=O)=O)cc3s2)cc1	none
O=C(Nc1ccc(F)cc1F)c1ccc2c(c1)OCCO2	Cycloheximide cs 29, Shiga toxin inh 83
O=C(Nc1ccccc1)N1CCCC(c2nc(-c3ccc(F)cc3)no2)C1 (centres undefined)	none
O=C(c1ccco1)N1CCN(c2ccc([N+](=O)[O-])c(N3CCOCC3)c2)CC1	none
COc1ccc(NC(=S)NCCCCCC(=O)C[N+](=O)[O-])cc1	none (no result: NS1 function inh)
CC1CCc2c(nc3sc4c(c3c2N)CCCC4)C1 (centres undefined)	Cycloheximide cs 37.4, Shiga toxin inh active
NS(=O)(=O)c1ccc(N/C=C\C(=O)c2cccc3ccccc23)cc1	Cycloheximide cs 21.4
Cc1nn(C2CCS(=O)(=O)C2)c2nc(C3CC3)cc(C(=O)Nc3ccc(C(N)=O)cc3)c12 (centres undefined)	none (no result: NS1 function inh, Cycloheximide cs, Shiga toxin inh)
Cc1ccc(CNC(=O)c2ccccc2NC(=O)CN2CCN(C)CC2)cc1	none
Cc1cccc(NC(=O)CSc2nccn2Cc2ccco2)c1C	Cycloheximide cs 17.7
Cc1nc(C(=O)Nc2ccccc2)sc1C(=O)Nc1ccccc1	Cycloheximide cs 40, Shiga toxin inh 79
CCOc1cc(CNc2ccc3c(c2)OCCO3)cc(Br)c1OCC(N)=O	Cycloheximide cs 20
COc1ccccc1/C=C/C(=O)Nc1cccnc1Cl	Cycloheximide cs 30.1, Shiga toxin inh 50.9
COc1cc(OC)c(-c2nc3ccccc3s2)cc1OC	Cycloheximide cs 24, Shiga toxin inh 33
Cc1cc(/C=C(\C#N)C(=O)OCC#N)c(C)n1CC(C)C	Cycloheximide cs 28.1, Shiga toxin inh 59.5
C/C(N)=C(/C#N)C(=O)COC(=O)c1cc2c(s1)CCC(C)C2 (centres undefined)	Cycloheximide cs 68, Shiga toxin inh 93 (no result: NS1 function inh)
Cc1cc(-c2cc(C(=O)NCc3ccccc3)on2)nc(NCC2CC2)n1	none
Cc1cc(/C=N/Nc2nc(N)ncc2[N+](=O)[O-])c(C)n1-c1cccc(C(F)(F)F)c1	Cycloheximide cs 26.2, Shiga toxin inh 61.7
Cc1cccc(-c2cc3nc4c(c(N5CCOCC5)n3n2)CCCC4)c1	Cycloheximide cs 32, Shiga toxin inh 73

Source: PubChem BioAssay
